Here are results for nine molecules from PubChem BioAssay (NCI).

Test in all cases: NCI-60 one-dose screen, 48 h (100 = growth as untreated, 0 = no growth, -100 = all killed)
In one assay the test system is NCI-H23 lung. The settings on record: 10 µM unless noted.
In the next assay the test system is NCI-H226 lung. The settings on record: 10 µM unless noted.
The next assay concerns NCI-H322M lung. Conditions: 10 µM unless noted.
The subject of the next assay is NCI-H460 lung. The settings on record: 10 µM unless noted.
The subject of a further assay is HOP-92 NSCLC. The settings on record: 10 µM.
The subject of the next assay is NCI-H522 lung. The settings on record: 10 µM.
The test system of a further assay is A549/ATCC NSCLC. Conditions: 10 µM unless noted.
In the next assay the test system is 786-0 renal. The settings on record: 10 µM unless noted.
For the next assay, the system named is COLO 205 colon. Conditions: 10 µM unless noted.
The next assay has as its system DU-145 prostate. The settings on record: 10 µM unless noted.
The subject of another assay is K-562 leukemia. Conditions: 10 µM unless noted.
A further assay deals with MALME-3M melanoma. Conditions: 10 µM unless noted.
In a further assay the test system is MDA-MB-231 breast. Conditions: 10 µM unless noted.
The next assay has as its system RXF 393 renal. Conditions: 10 µM unless noted.
The subject of a further assay is SF-268 CNS. The settings on record: 10 µM unless noted.
The test system of a further assay is SF-295 CNS. The settings on record: 10 µM unless noted.
For another assay, the system named is SF-539 CNS. Conditions: 10 µM unless noted.
The next assay relates to UACC-257 melanoma. The settings on record: 10 µM unless noted.
In a further assay the test system is M14 melanoma. The settings on record: 10 µM unless noted.

This is part of a sample that, as a whole, favours compounds with a hit. Of some 83,000 tested, about 20% had one in any assay.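 Testing used 96-well plates and a 48-hour single-concentration exposure. Example: -40 means 40% of the starting cells died.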 A number with no mark means an inactive call. Active and inactive are the calls of the source. Rule for the calls: active = growth percent below 10; inactive = the rest.

On to `C/C(=N\Nc1cccc(Cl)n1)c1ccccn1`, for which the growth with NCI-H23 lung was 16.8%; in the assay with NCI-H226 lung it was -3.86% (active); with NCI-H322M lung, 23.7%; in the assay with NCI-H460 lung it was 5.39% (active); with HOP-92 NSCLC, 40.5%; in the assay on NCI-H522 lung, 24.6%. In addition, the growth in the assay on A549/ATCC NSCLC was 9.19% (active); in the assay with 786-0 renal it was 8.33% (active); in the assay on COLO 205 colon it was 10.6%; in the assay on DU-145 prostate, 23.3%; with K-562 leukemia, 6.59% (active); with MALME-3M melanoma it was 21.6%. Besides, the growth was 36.8% in the assay on MDA-MB-231 breast; 24% in the assay with RXF 393 renal; 12.8% with SF-268 CNS; 0.34% (active) in the assay with SF-295 CNS; 1.72% (active) with SF-539 CNS; 2.3% (active) in the assay with UACC-257 melanoma. Moreover, the growth in the assay on M14 melanoma is -23.8% (active).
Take `CCCCCCCCCCCCCCCCCC1=NCCN1CCNC(C)=O`: the growth was 93% in the assay on NCI-H23 lung; 100% in the assay on NCI-H226 lung; 90.6% with NCI-H322M lung; 50.5% in the assay with NCI-H460 lung; 62.1% in the assay on HOP-92 NSCLC; 98.8% with NCI-H522 lung. Moreover, the growth in the assay with A549/ATCC NSCLC was 79.3%; in the assay on 786-0 renal, 92.3%; in the assay on COLO 205 colon, 92.6%; with DU-145 prostate, 69.7%; in the assay with K-562 leukemia, 26.4%; in the assay with MALME-3M melanoma, 98.9%. For the same molecule, the growth was 66.3% in the assay on MDA-MB-231 breast; 99% with RXF 393 renal; 88.7% in the assay with SF-268 CNS; 108% in the assay on SF-295 CNS; 86.8% in the assay on SF-539 CNS; 108% with UACC-257 melanoma. In addition, the growth in the assay with M14 melanoma is 101%.
For `Oc1ccccc1/C=N/N=C\c1ccccc1Cl`, the growth in the assay on NCI-H23 lung was 88.3%; in the assay with NCI-H226 lung, 76.8%; in the assay with NCI-H322M lung it was 97.6%; with NCI-H460 lung, 99%; in the assay with HOP-92 NSCLC, 77.5%; in the assay with NCI-H522 lung it was 92.3%. The growth was 101% with A549/ATCC NSCLC; 100% in the assay with 786-0 renal; 109% in the assay on COLO 205 colon; 99.5% with DU-145 prostate; 77.1% with K-562 leukemia; 103% in the assay on MALME-3M melanoma. Further, the growth in the assay on MDA-MB-231 breast is 72.6%; in the assay with RXF 393 renal, 97.3%; in the assay with SF-268 CNS, 91.9%; in the assay on SF-295 CNS, 98.7%; in the assay on SF-539 CNS it was 105%; with UACC-257 melanoma, 104%. Besides, the growth in the assay on M14 melanoma was 91%.
Regarding `Nc1cc2c(cc1Br)[nH]c(=O)c1ccccc12`, the growth with NCI-H23 lung was 54.4%; in the assay on NCI-H226 lung, 54.8%; with NCI-H322M lung, 83.8%; in the assay with NCI-H460 lung, 38.4%; in the assay with HOP-92 NSCLC, 35%; in the assay with NCI-H522 lung, 43%. For the same molecule, the growth is 29.3% with A549/ATCC NSCLC; 58.6% in the assay with 786-0 renal; 68.1% in the assay on COLO 205 colon; 27.8% in the assay on DU-145 prostate; 40.7% in the assay on K-562 leukemia; 26.3% in the assay on MALME-3M melanoma. Also, the growth in the assay on MDA-MB-231 breast was 32%; in the assay on RXF 393 renal, 22%; in the assay on SF-268 CNS, 51.3%; in the assay with SF-295 CNS, 74.8%; in the assay with SF-539 CNS, 110%; in the assay on UACC-257 melanoma, 45.8%. The growth in the assay on M14 melanoma was 22%.
As to `COc1cc(-c2c3c(cn2CCN2CCCCC2)-c2oncc2CC3)cc(OC)c1OC`, the growth with NCI-H23 lung is 98.6%; with NCI-H226 lung, 90.2%; in the assay on NCI-H322M lung, 110%; in the assay with NCI-H460 lung it was 101%; in the assay with HOP-92 NSCLC it was 81.8%; in the assay on NCI-H522 lung it was 90.9%. Further, the growth was 101% with A549/ATCC NSCLC; 105% in the assay on 786-0 renal; 103% with COLO 205 colon; 109% with DU-145 prostate; 108% in the assay on K-562 leukemia; 110% with MALME-3M melanoma. In addition, the growth is 109% in the assay on MDA-MB-231 breast; 100% with RXF 393 renal; 94.7% in the assay with SF-268 CNS; 97.6% in the assay on SF-295 CNS; 94% in the assay with SF-539 CNS; 109% in the assay on UACC-257 melanoma. Moreover, the growth in the assay with M14 melanoma is 105%.
On to `OCC(O)C(O)CC1SCCS1` (configuration not stated), for which the growth with NCI-H23 lung was 97.3%; in the assay on NCI-H226 lung it was 91.9%; in the assay on NCI-H322M lung, 109%; with NCI-H460 lung, 108%; with HOP-92 NSCLC, 104%; in the assay on NCI-H522 lung, 96.6%. In addition, the growth with A549/ATCC NSCLC is 101%; in the assay with 786-0 renal, 96%; with COLO 205 colon, 106%; in the assay on DU-145 prostate, 108%; in the assay with K-562 leukemia, 83%; with MALME-3M melanoma, 101%. For the same molecule, the growth is 114% in the assay with MDA-MB-231 breast; 102% with RXF 393 renal; 99.4% with SF-268 CNS; 104% with SF-295 CNS; 103% in the assay with SF-539 CNS; 105% with UACC-257 melanoma. In the assay on M14 melanoma, the growth is 97.9%.
On to `COc1ccc(C(=O)c2no[n+]([O-])c2C(=O)c2ccc(OC)cc2)cc1`, for which the growth with NCI-H23 lung was 89.6%; with NCI-H226 lung it was 41.7%; with NCI-H322M lung, 83.8%; in the assay on NCI-H460 lung, 89.8%; in the assay on HOP-92 NSCLC it was -73.5% (active); with NCI-H522 lung, -88.3% (active). Further, the growth was 94.8% in the assay on A549/ATCC NSCLC; -98.7% (active) with 786-0 renal; -85.7% (active) with COLO 205 colon; 81.1% in the assay with DU-145 prostate; -100% (active) in the assay with K-562 leukemia; -69.5% (active) in the assay with MALME-3M melanoma. Besides, the growth is 57.4% in the assay on MDA-MB-231 breast; -38.5% (active) with SF-268 CNS; 92.8% in the assay on SF-295 CNS; 89.3% in the assay with SF-539 CNS; 13.4% with UACC-257 melanoma.
As for `COc1ccc2nc3cc(Cl)ccc3c(NCCCNC(C)=O)c2c1`, the growth in the assay with NCI-H23 lung is 37%; in the assay on NCI-H226 lung, 34.1%; with NCI-H322M lung, 34.4%; with NCI-H460 lung it was 7.26% (active); in the assay with HOP-92 NSCLC, 50.4%; in the assay on NCI-H522 lung, 52.5%. Besides, the growth was 23.9% with A549/ATCC NSCLC; 48.9% in the assay with 786-0 renal; 23.7% with COLO 205 colon; 29.4% with DU-145 prostate; 23.9% in the assay on K-562 leukemia; 40% in the assay on MALME-3M melanoma. Also, the growth in the assay with MDA-MB-231 breast was 56.8%; with RXF 393 renal it was 32.9%; in the assay with SF-268 CNS it was 43%; in the assay on SF-295 CNS, 45.7%; with SF-539 CNS, 20.1%; with UACC-257 melanoma it was 43.1%. In addition, in the assay on M14 melanoma, the growth is 44.4%.
For the molecule `N=C(N)N=Nc1ccc(NN=C(N)N)cc1`, the growth is 104% with NCI-H23 lung; 81.5% with NCI-H226 lung; 126% with NCI-H322M lung; 85.8% in the assay on NCI-H460 lung; 96% with HOP-92 NSCLC; 88.1% in the assay on NCI-H522 lung. The growth was 8.54% (active) with A549/ATCC NSCLC; 98.9% in the assay on 786-0 renal; 64.1% with COLO 205 colon; 95.4% in the assay on DU-145 prostate; 96.2% in the assay with K-562 leukemia; 138% with MALME-3M melanoma. In addition, the growth is 86.2% in the assay with MDA-MB-231 breast; 81.6% with RXF 393 renal; 101% in the assay on SF-295 CNS; 94% in the assay with UACC-257 melanoma; 78.6% in the assay on M14 melanoma.
